Reference: ChEMBL document CHEMBL1961873, “Compounds: GSK PKIS; Assays: Nanosyn kinase panel” (2012)

How the values were obtained:
[1] = molecular target: T1, Mitogen-activated protein kinase 12 (Homo sapiens) (UniProt P53778); settings: at 1 µM;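 further: values are averaged p38gamma kinase inhibition readings, compounds tested at 1 µM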
T1 sequence (whole entry): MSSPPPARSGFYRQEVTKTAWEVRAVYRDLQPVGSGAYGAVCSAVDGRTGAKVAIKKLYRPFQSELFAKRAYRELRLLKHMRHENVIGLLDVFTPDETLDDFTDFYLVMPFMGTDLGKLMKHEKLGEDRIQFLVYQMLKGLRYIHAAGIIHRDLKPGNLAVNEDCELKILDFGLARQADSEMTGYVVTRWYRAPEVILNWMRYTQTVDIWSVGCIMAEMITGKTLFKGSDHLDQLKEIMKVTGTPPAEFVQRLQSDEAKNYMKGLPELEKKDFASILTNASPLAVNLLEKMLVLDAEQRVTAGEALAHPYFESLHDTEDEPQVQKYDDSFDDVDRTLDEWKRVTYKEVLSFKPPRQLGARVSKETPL

[2] = molecular target: SRSF protein kinase 1 (Homo sapiens) (UniProt Q96SB4); settings: at 0.1 µM
Chain of SRSF protein kinase 1 (Homo sapiens) (Q96SB4 whole entry, canonical isoform): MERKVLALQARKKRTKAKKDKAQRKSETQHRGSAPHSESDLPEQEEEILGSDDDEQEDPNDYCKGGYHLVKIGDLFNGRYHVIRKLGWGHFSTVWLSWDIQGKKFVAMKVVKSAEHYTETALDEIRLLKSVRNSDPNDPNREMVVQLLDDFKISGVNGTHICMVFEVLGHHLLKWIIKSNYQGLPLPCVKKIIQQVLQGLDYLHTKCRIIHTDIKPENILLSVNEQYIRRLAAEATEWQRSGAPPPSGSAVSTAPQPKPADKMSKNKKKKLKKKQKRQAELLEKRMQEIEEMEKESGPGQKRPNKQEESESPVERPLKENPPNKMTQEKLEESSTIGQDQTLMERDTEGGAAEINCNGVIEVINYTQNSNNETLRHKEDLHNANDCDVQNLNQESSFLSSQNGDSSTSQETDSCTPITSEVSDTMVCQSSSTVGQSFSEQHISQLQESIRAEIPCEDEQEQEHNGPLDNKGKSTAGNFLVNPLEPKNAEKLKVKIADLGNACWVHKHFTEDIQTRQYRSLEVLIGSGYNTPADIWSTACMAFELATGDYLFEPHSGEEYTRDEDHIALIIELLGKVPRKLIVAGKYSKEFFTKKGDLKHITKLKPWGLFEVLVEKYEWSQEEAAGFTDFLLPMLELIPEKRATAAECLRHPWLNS

[3] = molecular target: SRSF protein kinase 1 (Homo sapiens) (UniProt Q96SB4); settings: at 1 µM
[4] = molecular target: Phosphatidylinositol 4,5-bisphosphate 3-kinase catalytic subunit alpha isoform (Homo sapiens) (UniProt P42336); settings: at 0.1 µM
Chain of Phosphatidylinositol 4,5-bisphosphate 3-kinase catalytic subunit alpha isoform (Homo sapiens) (P42336 whole entry, canonical isoform): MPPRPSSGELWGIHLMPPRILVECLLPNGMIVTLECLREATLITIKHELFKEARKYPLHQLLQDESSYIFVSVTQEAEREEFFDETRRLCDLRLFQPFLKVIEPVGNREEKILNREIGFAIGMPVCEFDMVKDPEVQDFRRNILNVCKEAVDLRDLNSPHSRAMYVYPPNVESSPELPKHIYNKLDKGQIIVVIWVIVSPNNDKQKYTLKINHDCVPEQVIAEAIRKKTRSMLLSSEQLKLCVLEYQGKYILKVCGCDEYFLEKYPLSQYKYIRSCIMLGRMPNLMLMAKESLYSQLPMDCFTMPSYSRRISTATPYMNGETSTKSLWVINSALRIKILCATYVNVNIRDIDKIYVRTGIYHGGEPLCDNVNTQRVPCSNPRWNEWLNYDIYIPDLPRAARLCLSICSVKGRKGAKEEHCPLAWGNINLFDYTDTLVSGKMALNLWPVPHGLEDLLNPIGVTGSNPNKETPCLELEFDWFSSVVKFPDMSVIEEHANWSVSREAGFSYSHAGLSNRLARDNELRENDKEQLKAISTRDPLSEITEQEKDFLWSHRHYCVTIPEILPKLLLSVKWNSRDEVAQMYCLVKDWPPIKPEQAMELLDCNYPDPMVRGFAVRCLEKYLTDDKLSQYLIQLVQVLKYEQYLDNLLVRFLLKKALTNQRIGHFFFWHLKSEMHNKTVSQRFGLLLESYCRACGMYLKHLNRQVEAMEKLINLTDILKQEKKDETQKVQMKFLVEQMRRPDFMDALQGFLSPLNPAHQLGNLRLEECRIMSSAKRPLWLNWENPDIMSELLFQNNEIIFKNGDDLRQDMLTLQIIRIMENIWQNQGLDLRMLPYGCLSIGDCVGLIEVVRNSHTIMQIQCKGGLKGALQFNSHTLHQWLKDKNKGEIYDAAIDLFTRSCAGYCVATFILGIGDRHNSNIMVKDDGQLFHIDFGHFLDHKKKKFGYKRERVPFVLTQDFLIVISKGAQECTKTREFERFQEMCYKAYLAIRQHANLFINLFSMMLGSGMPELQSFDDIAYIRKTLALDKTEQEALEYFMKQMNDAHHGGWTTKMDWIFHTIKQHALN

[5] = molecular target: Phosphatidylinositol 4,5-bisphosphate 3-kinase catalytic subunit alpha isoform (Homo sapiens) (UniProt P42336); settings: at 1 µM
[6] = molecular target: T2, Phosphatidylinositol 4,5-bisphosphate 3-kinase catalytic subunit delta isoform (Homo sapiens) (UniProt O00329); settings: at 0.1 µM
T2 sequence (whole entry): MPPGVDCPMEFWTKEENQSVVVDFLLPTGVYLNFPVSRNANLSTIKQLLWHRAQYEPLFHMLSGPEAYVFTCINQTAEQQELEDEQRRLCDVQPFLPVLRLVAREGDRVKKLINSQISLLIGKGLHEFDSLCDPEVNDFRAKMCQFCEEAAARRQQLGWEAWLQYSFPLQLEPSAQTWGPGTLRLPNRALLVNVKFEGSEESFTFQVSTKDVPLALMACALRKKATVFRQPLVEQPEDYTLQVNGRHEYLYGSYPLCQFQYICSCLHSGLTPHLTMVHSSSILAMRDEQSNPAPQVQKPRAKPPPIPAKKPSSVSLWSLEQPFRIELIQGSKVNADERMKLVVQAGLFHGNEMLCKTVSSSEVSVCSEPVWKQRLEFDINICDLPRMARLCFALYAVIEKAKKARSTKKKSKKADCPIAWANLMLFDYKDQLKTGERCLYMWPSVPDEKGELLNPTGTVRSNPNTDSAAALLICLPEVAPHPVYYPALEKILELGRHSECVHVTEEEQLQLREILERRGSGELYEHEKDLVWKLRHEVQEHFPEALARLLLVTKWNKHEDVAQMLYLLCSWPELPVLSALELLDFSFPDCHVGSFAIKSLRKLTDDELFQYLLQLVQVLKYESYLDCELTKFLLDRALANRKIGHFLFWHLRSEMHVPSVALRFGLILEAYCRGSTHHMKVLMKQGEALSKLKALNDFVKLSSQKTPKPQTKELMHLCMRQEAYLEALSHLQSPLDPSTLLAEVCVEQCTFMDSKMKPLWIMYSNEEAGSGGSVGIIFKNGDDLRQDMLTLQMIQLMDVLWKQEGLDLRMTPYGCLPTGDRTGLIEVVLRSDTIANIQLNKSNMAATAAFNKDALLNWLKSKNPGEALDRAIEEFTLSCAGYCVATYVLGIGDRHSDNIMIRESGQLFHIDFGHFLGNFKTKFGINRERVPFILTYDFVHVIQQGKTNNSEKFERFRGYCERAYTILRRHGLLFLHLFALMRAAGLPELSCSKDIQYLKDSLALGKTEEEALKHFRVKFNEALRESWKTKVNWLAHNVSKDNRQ

[7] = molecular target: T2, Phosphatidylinositol 4,5-bisphosphate 3-kinase catalytic subunit delta isoform (Homo sapiens); settings: at 1 µM
[8] = molecular target: Phosphatidylinositol 4-kinase beta (Homo sapiens) (UniProt Q9UBF8); settings: at 0.1 µM
Chain of Phosphatidylinositol 4-kinase beta (Homo sapiens) (Q9UBF8 2-816 limits assumed): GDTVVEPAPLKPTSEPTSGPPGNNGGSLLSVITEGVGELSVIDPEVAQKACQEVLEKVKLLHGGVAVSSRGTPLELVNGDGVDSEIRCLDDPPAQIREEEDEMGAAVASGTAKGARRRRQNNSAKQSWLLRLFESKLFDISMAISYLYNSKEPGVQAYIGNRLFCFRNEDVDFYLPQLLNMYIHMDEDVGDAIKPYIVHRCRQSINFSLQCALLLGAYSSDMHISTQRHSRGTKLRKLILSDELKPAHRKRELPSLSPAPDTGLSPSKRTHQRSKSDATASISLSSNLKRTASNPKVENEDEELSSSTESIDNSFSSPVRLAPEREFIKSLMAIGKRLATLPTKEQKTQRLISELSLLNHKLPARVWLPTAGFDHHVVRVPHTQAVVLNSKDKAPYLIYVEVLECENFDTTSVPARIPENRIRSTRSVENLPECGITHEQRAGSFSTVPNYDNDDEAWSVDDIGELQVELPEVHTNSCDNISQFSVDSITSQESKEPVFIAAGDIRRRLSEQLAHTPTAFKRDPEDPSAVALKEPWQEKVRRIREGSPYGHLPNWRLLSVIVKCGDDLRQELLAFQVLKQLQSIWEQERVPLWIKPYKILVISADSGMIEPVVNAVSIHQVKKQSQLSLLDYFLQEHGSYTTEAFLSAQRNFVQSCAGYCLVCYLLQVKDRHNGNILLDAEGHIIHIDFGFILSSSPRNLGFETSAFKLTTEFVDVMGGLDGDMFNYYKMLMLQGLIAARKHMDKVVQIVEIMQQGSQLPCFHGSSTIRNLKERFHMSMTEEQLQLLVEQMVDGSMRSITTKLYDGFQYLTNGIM

[9] = molecular target: Phosphatidylinositol 4-kinase beta (Homo sapiens) (UniProt Q9UBF8); settings: at 1 µM
[10] = molecular target: Sphingosine kinase 1 (Homo sapiens) (UniProt Q9NYA1); settings: at 0.1 µM;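 further: mean percent inhibition of SPHK1 activity, measured within the GSK PKIS screening panel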
Chain of Sphingosine kinase 1 (Homo sapiens) (Q9NYA1 whole entry): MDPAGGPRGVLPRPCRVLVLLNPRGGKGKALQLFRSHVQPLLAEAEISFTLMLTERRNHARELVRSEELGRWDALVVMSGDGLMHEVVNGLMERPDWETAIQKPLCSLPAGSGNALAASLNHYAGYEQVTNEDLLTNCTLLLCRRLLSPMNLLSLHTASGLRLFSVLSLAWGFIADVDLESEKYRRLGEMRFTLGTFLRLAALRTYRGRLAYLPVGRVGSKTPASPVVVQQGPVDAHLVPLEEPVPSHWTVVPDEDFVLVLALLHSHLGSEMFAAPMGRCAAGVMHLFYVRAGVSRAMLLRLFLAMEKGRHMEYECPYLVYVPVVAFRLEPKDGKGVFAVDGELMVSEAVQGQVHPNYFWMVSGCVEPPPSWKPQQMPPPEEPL

| SMILES | inhibition [1] [%] | inhibition [2] [%] | inhibition [3] [%] | inhibition [4] [%] | inhibition [5] [%] | inhibition [6] [%] | inhibition [7] [%] | inhibition [8] [%] | inhibition [9] [%] | inhibition [10] [%] |
| --- | --- | --- | --- | --- | --- | --- | --- | --- | --- | --- |
| c1ccc(-c2n[nH]cc2-c2ccnc(-c3ccc(OCCN4CCOCC4)cc3)c2)nc1 | 0.29 | 2.99 | -0.67 | 0.37 | 0.17 | 2.7 | 3.02 | -0.93 | -1.19 | -5.06 |
| Cc1ccc(C(=O)NC2CCC2)cc1-c1ccc(C(=O)NCC2CC2)cc1 | 1.52 | -1.15 | -3.91 | 1.03 | 2.46 | 0.19 | 3.4 | -3.28 | 0.35 | 0.24 |
| COc1cccc(/C=N/Nc2ncnc3c2cnn3-c2cccc(OC)c2)c1 | 4.21 | -3.08 | -2.5 | 4.36 | 1.65 | 0.9 | 1.58 | 3.72 | 2.27 | 2.07 |
| Fc1ccc(-c2c(-c3ccncc3)nc3n2CCS3)cc1 | 2.27 | -0.47 | -2.14 | 2.88 | 4.64 | 2.37 | 3.22 | -2.06 | 1.12 | 3.13 |
| COc1ccc(C2=C(N3CCc4ccccc43)C(=O)NC2=O)cc1 | 3.4 | -1.12 | 0.76 | 6.53 | 12.6 | 5.26 | 9.11 | 3.23 | -7.57 | 0.25 |
| CNC(=O)c1cncc(/C=C/c2c(C)cccc2C)c1 | -0.37 | 0.32 | 0.21 | -1.85 | -3.99 | -1.64 | -1.98 | 3.95 | 0.59 | 0.03 |
| COc1cc(Nc2ncc(-c3ccccc3)o2)cc(OC)c1OC | -1.06 | 2.19 | 1 | 0.99 | 2.57 | 2.6 | 11.4 | 11.5 | 7.23 | 1.38 |
| COc1cc2ncn(-c3cc(OCc4cccs4)c(C(N)=O)s3)c2cc1OC | 1.93 | 1.92 | 7.84 | 2.89 | 8.89 | 2.03 | 12.9 | 4.6 | -3.17 | 0.03 |
| O=C(Nc1n[nH]c2nc(-c3ccco3)ccc12)C1CC1 | 0.97 | -1.07 | -1.33 | -1.36 | 0.99 | -0.99 | 1.03 | 3.38 | 1.68 | -0.31 |
| FC(F)(F)c1cccc(Nc2nccc(-c3cnn4nc(-c5ccccc5)ccc34)n2)c1 | 1.51 | -2.07 | -0.92 | 2.52 | 8.98 | -0.34 | 8.75 | -0.22 | -1.63 | 1.87 |
| CN(C)c1ccc2c(c1)/C(=C/Nc1ccc(S(N)(=O)=O)cc1)C(=O)N2 | 1.82 | -1.68 | -2.04 | 0.45 | 4.82 | 0.7 | 4.54 | -6.01 | 3.23 | 3.41 |
| CS(=O)(=O)CCNCc1cc(-c2cc3c(Nc4ccc(OCc5cccc(F)c5)c(Cl)c4)ncnc3s2)cs1 | 6 | -3.5 | -2.78 | 4.7 | 5.78 | 0.67 | 7.33 | -1.24 | 3.94 | 1.57 |
| CCC(=O)Nc1ccc(C)c(-c2ccc(C(=O)NCC3CC3)cc2)c1 | 4.44 | -3.31 | -2.74 | 2.7 | 0.64 | 0.57 | -0.59 | -0.74 | -0.15 | -3.42 |
| COc1cc(Nc2ncc3c(C)nc(-c4cccc(Oc5ccccc5)c4)n3n2)cc(OC)c1OC | 0.85 | -2.01 | -3.6 | 0.78 | 1.96 | 0.25 | 2.99 | 2.58 | 2.46 | -1.6 |
| COC(=O)Nc1nc2ccc(Sc3ccc(NC(=O)Nc4cc(C(F)(F)F)ccc4F)cc3)cc2[nH]1 | 2.22 | -1.15 | -0.09 | -1.35 | 8.27 | 0.7 | 10.2 | 1.21 | -4.04 | 0.39 |
| C#Cc1cccc(Nc2ncnc3ccc(OCCCCNCCS(C)(=O)=O)cc23)c1 | 3.54 | -1.38 | -0.94 | 5 | 4.83 | 2.6 | 5.7 | -2.49 | -1.03 | 5.65 |
| O=C(Nc1n[nH]c2nc(-c3ccc(O)cc3)c(Br)cc12)C1CC1 | 16.6 | -0.67 | 0.36 | 6.93 | 6 | 3.58 | 6.8 | -5.7 | 3.27 | -0.06 |

| SMILES | inhibition [1] [%] | inhibition [2] [%] | inhibition [3] [%] | inhibition [4] [%] | inhibition [5] [%] | inhibition [6] [%] | inhibition [7] [%] | inhibition [8] [%] | inhibition [9] [%] | inhibition [10] [%] |
| --- | --- | --- | --- | --- | --- | --- | --- | --- | --- | --- |
| C[C@@H](Oc1cc(-n2cnc3ccc(OC4CCN(C)CC4)cc32)sc1C(N)=O)c1ccccc1Cl | 5.86 | -2.69 | -1.4 | 5.06 | 19.7 | 9.45 | 62.5 | -3.18 | 3.72 | -2.98 |
| Cc1ccc(C(=O)NC(C)C)cc1-c1ccc(C(=O)NCC2CC2)cc1 | -1.93 | 1.33 | 30.8 | -2.38 | -1.61 | -1.08 | -1.45 | -3.91 | -3.13 | -0.6 |
| Fc1ccc(-c2ncn(CCCN3CCOCC3)c2-c2ccncc2)cc1 | 0.4 | 0.27 | -5.35 | -0.43 | 0.51 | 1.59 | 2.95 | -1.68 | -0.65 | 1.13 |
| COc1cc2ncn(-c3cc(OCCc4ccccc4)c(C(N)=O)s3)c2cc1OC | 1.89 | -2.73 | -4.19 | 2.08 | 3.83 | 2.55 | 5.55 | -0.92 | 3.17 | -0.54 |
| NC(=O)c1cc(-c2ccncc2)cc(-c2ccccc2)c1N | 3.34 | -1.6 | -0.84 | 4.53 | 6.5 | 3.68 | 5.3 | 0.64 | 3.86 | -0.86 |
| COc1ccc(-c2ccc3c(NC(=O)C4CC4)n[nH]c3n2)cc1 | 0.89 | -0.87 | 1.03 | 1.49 | 0.27 | -0.49 | -0.82 | -2.64 | -0.19 | 0.68 |
| O=C(Nc1ccc(Oc2ccc3[nH]c(NC(=O)c4ccccc4)nc3c2)cc1)Nc1cc(C(F)(F)F)ccc1F | 3.12 | -0.76 | 7.91 | 0.59 | 8.12 | -0.81 | 8.31 | 1.83 | -2.27 | 0.81 |
| COc1cc(C)c(N(C)C(=O)CN(C)C)cc1Nc1nc(Nc2cccc(F)c2C(N)=O)c2cc[nH]c2n1 | 1.09 | -1.96 | -3.38 | 0.08 | -0.5 | 0.21 | 1.56 | 3.54 | 0.7 | 0.03 |
| CN(C)CCOc1ccc(-c2cc(-c3ccc4c(c3)CCC4=NO)c(-c3ccncc3)o2)cc1 | -0.32 | -1.96 | -0.37 | -0.14 | 1.74 | 2.02 | 6.39 | 3.66 | 2.02 | -0.35 |
| O=C1NC(=O)C(c2cccc(Cl)c2)=C1Nc1ccc(Cl)c(C(=O)O)c1 | 1.67 | -2.19 | -1.47 | 3.63 | 1.55 | 1.72 | -0.43 | 0.69 | -0.07 | 0.25 |
| NC(=O)c1cc(-c2ccc(F)cc2)cc(-c2ccncc2)c1N | 3.29 | -2.19 | -2.78 | 3.84 | 22.8 | 2.48 | 4.83 | -4.18 | -2.52 | -2.79 |
| Cc1ccc(NC(=O)c2ccoc2)cc1-c1ccc(C(=O)NCC2CC2)cc1 | 1.97 | -1.34 | -0.85 | 2.81 | 3.57 | 1.77 | 2.51 | 1.89 | -1.62 | 0 |
| O=C(NCC1CC1)c1ccc(-c2cccc(C(=O)NC3CC3)c2)cc1 | 1.8 | -1.5 | -3.41 | 1.61 | 1.53 | 1.94 | 2.38 | -4.62 | -1.95 | 0.53 |
| c1ccc(Oc2ccc(Nc3ncc(-c4ccccc4)o3)cc2)cc1 | 1.07 | -0.83 | 0.96 | 4.13 | 5.69 | 6.64 | 7.88 | 2.11 | 4.73 | 0.41 |
| COc1ccc2ncn(-c3cc(O[C@H](C)c4ccccc4Cl)c(C(N)=O)s3)c2c1 | 4.09 | -1.6 | -1.38 | 3.9 | 4.87 | 1.95 | 17.5 | 1.3 | -2.87 | 1.65 |
| CN(C)CCCNc1nccc(-c2c(-c3ccc(F)cc3)nn3cc(C(F)(F)F)ccc23)n1 | 5.27 | -0.17 | -0.01 | 0.79 | 0.02 | 2.6 | 2 | -3.83 | 11.1 | 0 |
